Sampled rows, rich in hits. Any-hit rate of the full collection: about 3.5%.
SARS 3CLpro inh: SARS-CoV 3CLpro protease inhibition. inhibition, % at 6 µM. AID 1706. recombinant SARS-CoV 3CLpro, quenched FRET peptide cleavage. P0C6X7. 290,000 compounds, 0.14% hits; in the data active = inhibition above about 12%
BoNT-F LC inh: BoNT F light chain protease inhibition; 360,000 compounds, 0.22% hits; Multiplex microsphere protease cleavage assay, flow cytometry; inhibition, % at 10 µM; in the data active = inhibition above about 35%, passing the limit was not always enough; inconclusive = no clear call, values can overlap the other calls; also: plate controls were buffer without enzyme for full effect and enzyme alone for no effect
BoNT-A LC inh2: BoNT A light chain protease inhibition. 360,000 compounds, 0.17% hits. multiplex microsphere protease substrate cleavage, flow cytometry. AID 588499. inhibition, % at 10 µM; also: plate controls were buffer without enzyme for full effect and enzyme alone for no effect
Autofluor counter: flagged as autofluorescent in microsphere protease counterscreen; compound autofluorescence counterscreen, microsphere flow cytometry; hits give high values; fluorescence intensity (no concentration beside the values); 360,000 compounds, 3.1% hits; in the data active = fluorescence intensity above about 16000; inconclusive = no clear call, values can overlap the other calls
Anthrax LF prot: anthrax lethal factor protease inhibition; P15917; inhibition, % at 10 µM; 360,000 compounds, 0.12% hits; multiplex microsphere protease cleavage assay, LF; also: plate controls were buffer without enzyme for full effect and enzyme alone for no effect
Target sequence (P15917 whole entry, looked up): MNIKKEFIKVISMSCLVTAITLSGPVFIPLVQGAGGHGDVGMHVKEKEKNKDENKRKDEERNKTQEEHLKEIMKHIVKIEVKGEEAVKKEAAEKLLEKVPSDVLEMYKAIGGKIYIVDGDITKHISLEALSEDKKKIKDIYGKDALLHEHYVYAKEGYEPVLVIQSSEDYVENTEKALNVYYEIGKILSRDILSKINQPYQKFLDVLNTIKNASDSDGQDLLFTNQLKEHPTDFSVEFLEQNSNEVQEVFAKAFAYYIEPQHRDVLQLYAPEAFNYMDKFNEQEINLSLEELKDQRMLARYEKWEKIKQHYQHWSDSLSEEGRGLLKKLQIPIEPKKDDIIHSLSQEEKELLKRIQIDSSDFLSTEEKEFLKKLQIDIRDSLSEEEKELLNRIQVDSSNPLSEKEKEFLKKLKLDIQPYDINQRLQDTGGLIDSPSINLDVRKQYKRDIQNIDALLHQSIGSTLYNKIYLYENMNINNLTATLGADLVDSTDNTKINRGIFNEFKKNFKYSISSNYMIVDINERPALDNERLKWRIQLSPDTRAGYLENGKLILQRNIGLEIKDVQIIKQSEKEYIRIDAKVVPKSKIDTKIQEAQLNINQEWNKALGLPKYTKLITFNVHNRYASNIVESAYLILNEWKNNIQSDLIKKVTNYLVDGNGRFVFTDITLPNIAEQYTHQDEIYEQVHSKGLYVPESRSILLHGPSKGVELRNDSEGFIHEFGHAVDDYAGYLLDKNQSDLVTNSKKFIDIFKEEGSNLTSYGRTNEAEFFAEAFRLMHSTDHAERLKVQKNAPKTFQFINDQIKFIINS
* marks the source's active call; other numbers are inactive results; ! = repeats disagree. Rule as the data show it, unless noted: active = inhibition above about 30%; inconclusive = no clear call, values can overlap the other calls; inactive = below that.

How did CCn1c(SCC(=O)c2ccc(OC)cc2)nnc1C1CC1 do in these assays?
SARS 3CLpro inh: 2; BoNT-F LC inh: -12; BoNT-A LC inh2: -2; Autofluor counter: 4200; Anthrax LF prot: 0

Results for COc1ccc(/C=N/Nc2nc(-c3ccc(C)cc3)c(NC(C)=O)s2)cc1OC ?
SARS 3CLpro inh: 2; BoNT-F LC inh: inconclusive; BoNT-A LC inh2: 3; Autofluor counter: 4131; Anthrax LF prot: 36*

How did Cc1cc(NC(=O)CSc2nc3ccccc3c(=O)n2CCCC(=O)NCc2ccccc2)n[nH]1 do in these assays?
SARS 3CLpro inh: -3; BoNT-F LC inh: -10; BoNT-A LC inh2: -2; Autofluor counter: 16651*; Anthrax LF prot: -2

How did CC(C)(C)OC(=O)N1CCCC(C(=O)Nc2ccc(C(=O)NCc3ccccc3)cc2)C1 (centres undefined) do in these assays?
BoNT-F LC inh: -1; BoNT-A LC inh2: 0; Autofluor counter: 4079; Anthrax LF prot: -4

Results for Cc1n[nH]c(=S)n1/N=C/c1ccccc1OCc1ccc(Cl)cc1 ?
SARS 3CLpro inh: -2; BoNT-F LC inh: -2; BoNT-A LC inh2: inconclusive; Autofluor counter: 19713*; Anthrax LF prot: 1

Results for CCNC(=O)n1nccc1C(C)Oc1cccc(C(F)(F)F)c1 (centres undefined) ?
SARS 3CLpro inh: 3; BoNT-F LC inh: 0; BoNT-A LC inh2: 2; Autofluor counter: 21560*; Anthrax LF prot: -2

Results for COc1ccc(NC(=O)C(c2ccc(C)cc2)N(C)C(=O)c2ccc(=O)[nH]c2)cc1 (centres undefined) ?
SARS 3CLpro inh: -8; BoNT-F LC inh: -1; BoNT-A LC inh2: 0; Autofluor counter: 2509; Anthrax LF prot: 0

Results for COc1cccc(-c2nc(CS(=O)(=O)CC(=O)NCCc3cc(OC)ccc3OC)c(C)o2)c1 ?
SARS 3CLpro inh: 2; BoNT-F LC inh: 1; BoNT-A LC inh2: 1; Autofluor counter: 4428; Anthrax LF prot: -1

What do the screens show for `O=S(=O)(Nc1ccccn1)c1ccc(Cl)cc1`?
SARS 3CLpro inh: 0; BoNT-F LC inh: -3; BoNT-A LC inh2: -3; Autofluor counter: 23792*; Anthrax LF prot: 0

What do the screens show for `Cn1c(=O)cc(OCCCC(=O)Nc2cccnc2)c2ccccc21`?
SARS 3CLpro inh: -6; BoNT-F LC inh: -2; BoNT-A LC inh2: -2; Autofluor counter: 23694*; Anthrax LF prot: -2

What do the screens show for `CCn1ncc(C2=NOC(C(=O)NCc3ccc(Cl)cc3)C2)c1C` (centres undefined)?
SARS 3CLpro inh: -1; BoNT-F LC inh: 3; BoNT-A LC inh2: 2; Autofluor counter: 21413*; Anthrax LF prot: 3

What do the screens show for `Cc1cc(C)n(C(=O)CSc2nc3ccccc3o2)n1`?
SARS 3CLpro inh: 1; BoNT-F LC inh: -5; BoNT-A LC inh2: -3; Autofluor counter: 20678*; Anthrax LF prot: 2

Results for Cc1c(C(=O)NCc2cccs2)sc(=O)n1Cc1ccc(S(C)(=O)=O)cc1 ?
BoNT-F LC inh: 3; BoNT-A LC inh2: 0; Autofluor counter: 5684; Anthrax LF prot: 6

How did CCCCN(CCCC)S(=O)(=O)c1ccc(NC(=O)Cc2cccs2)cc1 do in these assays?
SARS 3CLpro inh: 8; BoNT-F LC inh: 1; BoNT-A LC inh2: 1; Autofluor counter: 23090*; Anthrax LF prot: -2

Results for Cc1cc2c(n1-c1ccc(Cl)cc1)CC(C)(C)CC2=O ?
SARS 3CLpro inh: 5; BoNT-F LC inh: -6; BoNT-A LC inh2: -1; Autofluor counter: 19623*; Anthrax LF prot: -7

How did C=CCn1c(N)c(C(=O)N2CCN(C)CC2)sc1=S do in these assays?
SARS 3CLpro inh: 2; BoNT-F LC inh: 0; BoNT-A LC inh2: 2; Autofluor counter: 22789*; Anthrax LF prot: -7

What do the screens show for `COc1ccccc1CNC(=O)COC(=O)c1ccccc1-c1ccccc1`?
BoNT-F LC inh: 2; BoNT-A LC inh2: 2; Autofluor counter: inconclusive; Anthrax LF prot: 1

How did CC(=O)Nc1ccc(NC(=O)C(C)OC(=O)CC2CCCCC2)cc1 (centres undefined) do in these assays?
BoNT-F LC inh: 3; BoNT-A LC inh2: 0; Autofluor counter: 5980; Anthrax LF prot: -2

What do the screens show for `Cc1ccnc(N2C(=O)OC(C)(C)C2(C)O)c1` (centres undefined)?
SARS 3CLpro inh: -4; BoNT-F LC inh: -1; BoNT-A LC inh2: 0; Autofluor counter: 16787*; Anthrax LF prot: 0

Results for Cn1c2ccc(F)cc2c2ncn(Cc3ccco3)c(=O)c21 ?
SARS 3CLpro inh: 1; BoNT-F LC inh: -7; BoNT-A LC inh2: -2; Autofluor counter: 23973*; Anthrax LF prot: -2

Results for Cc1csc(NC(=O)CSc2nnc(CCNC(=O)c3ccc(Cl)c(Cl)c3)n2C)n1 ?
SARS 3CLpro inh: -1; BoNT-F LC inh: 0; BoNT-A LC inh2: 0; Autofluor counter: 9778; Anthrax LF prot: 3

Results for CN1CCN(CCC(=O)Nc2cccc(F)c2)CC1 ?
SARS 3CLpro inh: -3; BoNT-F LC inh: 7; BoNT-A LC inh2: 2; Autofluor counter: 7855; Anthrax LF prot: -1

Results for COc1cccc(NC(=O)COC(=O)CC2CC3CCC2C3)c1 (centres undefined) ?
BoNT-F LC inh: 12; BoNT-A LC inh2: 1; Autofluor counter: 4696; Anthrax LF prot: -3

How did CC(=O)NC(CC(=O)Nc1ccc(S(=O)(=O)NC2=NCCCCC2)cc1)c1ccccc1 (centres undefined) do in these assays?
BoNT-F LC inh: -4; BoNT-A LC inh2: -2; Autofluor counter: inconclusive; Anthrax LF prot: -3

How did O=C(NCc1ccc2c(c1)OCO2)c1ccc(COc2cc(Cl)ccc2Cl)o1 do in these assays?
SARS 3CLpro inh: 7; BoNT-F LC inh: 18; BoNT-A LC inh2: 10; Autofluor counter: 18111*; Anthrax LF prot: 1

Results for CC(CN1CCOCC1)OC(=O)c1ccccc1 (centres undefined) ?
SARS 3CLpro inh: 2; BoNT-F LC inh: inconclusive; BoNT-A LC inh2: inconclusive; Autofluor counter: 3519; Anthrax LF prot: -4

What do the screens show for `O=S(=O)(c1ccc(F)cc1)N1CCC(N2CCCCCC2)CC1`?
SARS 3CLpro inh: 4; BoNT-F LC inh: -1; BoNT-A LC inh2: 0; Autofluor counter: 16305*; Anthrax LF prot: -4

How did CCCSc1nc2c(c(=O)[nH]c(=O)n2C)n1Cc1ccc(C)cc1 do in these assays?
SARS 3CLpro inh: 3; BoNT-F LC inh: 1; BoNT-A LC inh2: 1; Autofluor counter: 21791*; Anthrax LF prot: -2

Results for COc1ccc(S(=O)(=O)Nc2ccccc2C(=O)N2CCOCC2)cc1F ?
SARS 3CLpro inh: -3; BoNT-F LC inh: 2; BoNT-A LC inh2: 2; Autofluor counter: 5166; Anthrax LF prot: 0

What do the screens show for `CN(C(=O)c1ccc(F)cc1)c1ccccc1C(=O)NCc1ccccc1`?
SARS 3CLpro inh: 2; BoNT-F LC inh: -9; BoNT-A LC inh2: -3; Autofluor counter: 6164; Anthrax LF prot: 0

Screening data from PubChem BioAssay.
